Rows were chosen to be rich in hits. Some 3.4% of all compounds tested hit in one or more screens of this group.
PAFAH1B2 inh: inhibitors of human PAFAH1B2. inhibition, % at 3.39 µM. recombinant PAFAH1B2, FP-rhodamine activity probe, fluorescence polarization. P68402. 340,000 tested, 1.2% active. AID 492953;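 active = inhibition above the mean of all tested compounds plus 3 SD, cut at about 24% in these data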;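 also: 0% = enzyme with DMSO and 100% = wells lacking PAFAH1B2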
PAFAH2 FP inh: inhibitors of human PAFAH2; Q99487; recombinant PAFAH2, FP-rhodamine activity probe, fluorescence polarization; inhibition, % at 3.39 µM; 340,000 tested, 0.99% active;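 active = inhibition above the mean over all tested compounds plus 3 SD, cut at about 30% in these data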;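 also: inhibitors block probe labeling of enzyme so polarization drops; 0% = enzyme with DMSO and 100% = wells lacking PAFAH2 protein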
pPAFAH FP inh: pPAFAH (human) enzyme inhibition | inhibition, % at 3.39 µM | AID 463082 | Q13093 | 330,000 tested, 1.5% active | recombinant pPAFAH, FP-rhodamine probe fluorescence polarization;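 active = inhibition above the mean inhibition across the screen plus 3 SD, cut at about 25% in these data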;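 also: inhibitors block binding of the rhodamine activity-based probe so polarization drops; 0% = enzyme with DMSO and 100% = wells lacking pPAFAH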
Target sequence (Q13093 whole entry, looked up): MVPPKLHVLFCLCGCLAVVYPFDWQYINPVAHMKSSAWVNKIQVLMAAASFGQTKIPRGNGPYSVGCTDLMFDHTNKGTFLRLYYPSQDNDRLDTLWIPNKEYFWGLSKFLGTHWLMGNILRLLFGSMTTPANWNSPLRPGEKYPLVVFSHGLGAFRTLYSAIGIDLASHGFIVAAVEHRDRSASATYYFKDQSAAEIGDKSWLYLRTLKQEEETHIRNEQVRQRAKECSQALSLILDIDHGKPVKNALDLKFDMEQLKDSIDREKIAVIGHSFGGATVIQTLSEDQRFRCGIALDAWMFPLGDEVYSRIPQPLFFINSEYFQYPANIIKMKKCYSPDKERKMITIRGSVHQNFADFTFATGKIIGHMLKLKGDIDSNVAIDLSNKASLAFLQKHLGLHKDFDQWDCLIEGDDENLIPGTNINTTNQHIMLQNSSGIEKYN
PP1 counter: blocks human PP1-alpha phosphatase, a PP5 counter-screen; 320,000 tested, 0.9% active; P62136; purified PP1alpha, OMFP fluorescence; inhibition, % at 6.7 µM;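 active = inhibition above the mean inhibition of all tested compounds plus 3 SD, computed separately for each screening campaign, cut at about 15% in these data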
PAFAH1B3 FP inh: PAFAH1B3 (human) inhibition | recombinant PAFAH1B3, FP-rhodamine probe, fluorescence polarization | inhibition, % at 3.39 µM | 340,000 tested, 0.28% active;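 active = inhibition above the screen-wide average of all tested compounds plus 3 SD, cut at about 25% in these data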;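 also: 0% = enzyme with DMSO only and 100% = wells lacking PAFAH1B3 protein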
PP5 inh: PP5 (human) phosphatase inhibition | purified PP5c, OMFP substrate fluorescence | inhibition, % at 6.7 µM | 320,000 tested, 0.18% active;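 active = inhibition above the campaign's mean inhibition across all tested compounds plus 3 SD, cut at about 9.5% in these data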;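 also: 0% = DMSO only and 100% = 100 µM cantharidin control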
PP1 confirm: human PP1 phosphatase inhibition, confirmation. shares compounds with PP1 counter. inhibition, % at 6.7 µM. 1,900 tested, 52% active. purified PP1alpha, OMFP substrate fluorescence;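 active = mean PP1 inhibition above a set limit taken from the earlier primary screen, cut at about 15% in these data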
PP5 inh counter: inhibits human PP5 phosphatase in PP1 counter-screen | purified PP5c, OMFP fluorescence | inhibition, % at 6.7 µM | AID 2360 | shares compounds with PP1 counter | 1,900 tested, 4% active;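 active = mean PP5 inhibition over triplicate wells above about 9.5% taken from the earlier PP1 screen, limit read from the data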
An asterisk follows results filed as active; · = not tested or not shown.

SMILES	PAFAH1B2 inh	PAFAH2 FP inh	pPAFAH FP inh	PP1 counter	PAFAH1B3 FP inh	PP5 inh	PP1 confirm	PP5 inh counter
Cc1ccc(C(=O)OCC(=O)c2ccc(S(=O)(=O)N3CCCCC3)cc2)o1	3	2	2	66*	5	2	0	-2
N#C/C(=C(/O)c1ccc(Cl)c([N+](=O)[O-])c1)c1nc2ccccc2[nH]1	6	5	7	20*	-1	4	14	-1
COc1cccc(N2CCN(S(=O)(=O)c3ccc4c(c3)N(C(C)=O)CCO4)CC2)c1	2	-3	2	1	0	3	·	·
Cc1cc(C)n(CCN(C)C(=O)C2CCC(=O)N(CCN3CCOCC3)C2)n1 (stereo unspecified)	0	0	1	-2	-6	1	·	·
COc1ccc(/C=C(\C#N)C(=O)Nc2cccc3ncccc23)cc1OC	2	-1	1	5	9	-1	·	·
COc1ccc(-n2c(C)cc(/C=C3\SC(=S)N(Cc4ccco4)C3=O)c2C)cc1	-2	-1	2	13	-12	1	·	·
COCCn1c(C)nnc1SCC(=O)NNC(=O)c1ccc(Cl)cc1	0	0	0	2	4	4	·	·
N#Cc1c(-c2ccco2)cc(-c2ccccn2)nc1N	-4	8	15	27*	-5	2	7	0
Cc1cc(N/N=C/c2ccc(Cl)cc2)nc(NCc2ccccc2)n1	0	-6	2	19*	3	6	2	-1
Cc1ccc(C)c(NC(=O)Cn2cnc3c(oc4ccccc43)c2=O)c1	-3	-2	-1	-2	1	0	·	·
COc1ccc(Cl)cc1NC(=O)c1nnn(CC(=O)Nc2ccc3c(c2)OCO3)c1N	-10	-15	-13	25*	-14	2	26*	-5
COc1ccc(CCc2nnc(NS(C)(=O)=O)s2)cc1	17	7	·	·	-1	·	·	·
COc1ccc2nc(C)cc(SCC(=O)N/N=C/c3cccc4ccccc34)c2c1	-1	-8	-2	4	-20	-1	·	·
Cc1cccc(OCc2nnc(SCC(=O)N3c4ccccc4CCc4ccccc43)o2)c1	7	-3	-3	19*	3	2	4	-1
O=C(CSC(=S)N1CCOCC1)Nc1nc(-c2ccccc2)c(-c2ccccc2)o1	0	2	-1	18*	7	1	11	-3
CC(=O)C1CCC2C3CCC4=CC(=O)C=CC4(C)C3C(=O)CC12C (stereo unspecified)	5	-11	·	·	7	·	·	·
CCN(CC)S(=O)(=O)c1ccc(C(=O)Nc2nnc(-c3ccco3)o2)cc1	-2	1	-2	6	-10	2	·	·
CCCCOc1ccc(C2C(C(=O)c3ccc(C)o3)=C(O)C(=O)N2Cc2ccco2)cc1 (stereo unspecified)	2	1	10	33*	11	2	30*	-3
CCOC(=O)c1cc(-c2ccccc2)nc2c(O)cccc12	4	9	·	·	7	·	·	·
CCCCN(C)CCNC(=O)CN1C(=O)CSc2ccc(S(=O)(=O)N3CCCC3)cc21	5	3	2	2	-1	1	·	·
COc1ccc(-n2c(COc3ccc(Cl)cc3)nnc2SCc2ccc(C#N)cc2)cc1	4	-2	3	20*	-1	5	5	6
Cc1ccc(S(=O)(=O)N2CCN(C(=O)C(C)Cn3nc(C)c(C)c3C)CC2)cc1 (stereo unspecified)	8	-4	3	-1	5	-1	·	·
Oc1c(C(Nc2nc3ccccc3s2)c2ccco2)ccc2cccnc12 (stereo unspecified)	3	5	19	29*	11	3	19*	-5
CSc1nc(N)nc2c1ncn2CC(=O)N[C@H](C)c1cccc2ccccc12	3	-2	6	·	10	·	·	·
Cc1ccc(S(=O)(=O)N(CC(=O)N=Nc2c(O)[nH]c3ccccc23)c2ccc(C)c(C)c2)cc1	-4	-18	-5	19*	-14	4	19*	1
SMILES	PAFAH1B2 inh	PAFAH2 FP inh	pPAFAH FP inh	PP1 counter	PAFAH1B3 FP inh	PP5 inh	PP1 confirm	PP5 inh counter
CCc1ccccc1NC(=O)C1CCCN(S(=O)(=O)c2ccc3c(c2)CC(C)N3C(C)=O)C1 (stereo unspecified)	3	-1	3	1	3	-2	·	·
NC(=S)NN=C1c2ccccc2-c2ccccc21	4	1	5	4	7	2	·	·
COc1cc(/C=C2\SC(=O)N(CC(=O)Nc3ccc(C)cc3)C2=O)cc(Cl)c1OCC(=O)O	-2	2	9	43*	2	0	46*	-5
CS(=O)(=O)c1cccc(C(=O)N(CCc2ccccc2)Cc2cccs2)c1	4	-2	-4	2	9	0	·	·
Cc1nnc2n1CCCCC2	3	1	4	-2	0	2	·	·
Nc1[nH]c(=O)[nH]c(=O)c1N=Nc1ccc(C(=O)O)cc1	5	0	·	·	10	·	·	·
COc1ccc(CN2C(=O)c3cccnc3C2O)cc1 (stereo unspecified)	2	0	-6	34*	3	8	25*	-4
Clc1ccc(N=c2ssnc2Cl)cc1	10	2	4	19*	10	0	1	-1
O=C(/C=C/c1ccc(OCCCF)cc1)Nc1ccnc(-c2cccnc2)n1	-5	-4	-10	22*	1	-1	22*	-4
CCC(C)C(=O)Nn1c(C2CC2)nc2cc(OC)c(OC)cc2c1=O (stereo unspecified)	-3	-13	4	-6	2	0	·	·
Oc1oc(-c2ccccc2)nc1C=Nc1ccccc1	5	28	3	-3	6	0	·	·
CC[C@]12c3[nH]c4ccccc4c3CCN1C(=O)C(CC(=O)NCCCN(C)C)C[C@@H]2C(=O)N1CCN(C(=O)c2ccco2)CC1 (stereo partly specified)	-1	-2	4	·	9	·	·	·
CCCNC(=O)COC(=O)c1ccc(S(=O)(=O)N2CCCC2)cc1	2	0	9	-2	1	2	·	·

Screens as filed in PubChem BioAssay.
